Data on ten molecules can be found in PubChem BioAssay (NCATS).

A short description of experiment [1]: qHTS of pediatric cancer cell lines to identify multiple opportunities for drug repurposing: Primary screen for U-2 OS cells (AID 1347096). Note: nearly all actives have a fitted effect of over 50% in size. Note: potency is the fitted concentration of half-maximal effect. The method in brief:
(§1)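 Cells (500-1,000/well) in growth media were settled 5 h at 37 degrees C, then given compounds for 48 h. Viability was read as CellTiter-Glo luminescence. Primary runs used MIPE at 11 points (0.78 nM-46 µM) and NPC at 8 points (0.59 nM-46 µM); follow-ups used 11 points.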

The nature of experiment [2]: qHTS of pediatric cancer cell lines to identify multiple opportunities for drug repurposing: Primary screen for Saos-2 cells (AID 1347097). Note: nearly all actives have a fitted effect of over 40% in size. Note: potency is the fitted concentration of half-maximal effect. The method in brief:
(§2)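 Cells seeded at 500-1,000 cells/well in growth media, rested 5 hours at 37 degrees C, 5% CO2, then dosed; MIPE compounds at 11-point (from 0.78 nM) and NPC at 8-point (from 0.59 nM) final concentrations. Viability by CellTiter-Glo luminescence after 48 hours.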
For orientation: Quantitative high-throughput screening tests each substance at several concentrations.

The nature of experiment [3]: qHTS of pediatric cancer cell lines to identify multiple opportunities for drug repurposing: Primary screen for OHS-50 cells (AID 1347103). Note: nearly all actives have a fitted effect of over 40% in size. Note: potency is the fitted concentration of half-maximal effect. The procedure, abridged: (§3)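 Cells (500-1,000/well) rested 5 h, then received compounds for 48 h; metabolically active cells were measured by CellTiter-Glo luminescence. Final concentrations spanned up to 46 µM (MIPE, 11-point) or 0.59 nM-46 µM (NPC, 8-point) in primary screens, 11-point in follow-ups.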

The nature of experiment [4]: qHTS of pediatric cancer cell lines to identify multiple opportunities for drug repurposing: Confirmatory screen for NB1643 cells (AID 1347109). Note: nearly all actives have a fitted effect of over 45% in size. The method in brief: as §1
Experiment [5] is described as follows: qHTS of pediatric cancer cell lines to identify multiple opportunities for drug repurposing: Confirmatory screen for A673 cells (AID 1347110).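 Note: cells exposed to compound for 48 h before the viability read; nearly all actives have a fitted effect of over 65% in size.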 Note: potency is the fitted concentration of half-maximal effect. The procedure, abridged:
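Viability was read as ATP luminescence (CellTiter-Glo) after 48 h of compound exposure at 37 C in A673 cells seeded at 500-1,000/well. Titrations reached 46 uM final, with 11 points in the confirmatory screen. Concentration-response curves were fitted directly.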

Experiment [6] can be described thus: qHTS of pediatric cancer cell lines to identify multiple opportunities for drug repurposing: Confirmatory screen for LAN-5 cells (AID 1347113). Note: nearly all actives have a fitted effect of over 65% in size. Note: potency is the fitted concentration of half-maximal effect. The procedure, abridged: as §1
Experiment [7] can be described thus: qHTS of pediatric cancer cell lines to identify multiple opportunities for drug repurposing: Primary screen for NB1643 cells (AID 1347099). Note: nearly all actives have a fitted effect of over 50% in size. Note: potency is the fitted concentration of half-maximal effect. The procedure, abridged: as §2
Experiment [8] in a line: qHTS of pediatric cancer cell lines to identify multiple opportunities for drug repurposing: Primary screen for Rh18 cells (AID 1347102). Note: nearly all actives have a fitted effect of over 65% in size. Note: potency is the fitted concentration of half-maximal effect. The method in brief: as §1
Experiment [9] is described as follows: qHTS of pediatric cancer cell lines to identify multiple opportunities for drug repurposing: Primary screen for RD cells (AID 1347104). Note: nearly all actives have a fitted effect of over 55% in size. Note: potency is the fitted concentration of half-maximal effect. The procedure, abridged: as §2
Experiment [10] can be described thus: qHTS of pediatric cancer cell lines to identify multiple opportunities for drug repurposing: Primary screen for control Hh wild type fibroblast cells (AID 1347106). Note: nearly all actives have a fitted effect of over 55% in size. Note: potency is the fitted concentration of half-maximal effect. The procedure, abridged:
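Viability after 48 h compound treatment at 37C, 500-1,000 cells/well, read as ATP luminescence with CellTiter-Glo. Primary screens used 11-point (MIPE, 0.78 nM-46 µM) or 8-point (NPC, 0.59 nM-46 µM) final concentrations; follow-up screens used 11-point dilutions.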

A short description of experiment [11]: qHTS of pediatric cancer cell lines to identify multiple opportunities for drug repurposing: Primary screen for Rh30 cells (AID 1347107). Note: series mostly up to about 46 µM; nearly all actives have a fitted effect of over 75% in size. The method in brief: as §1
The nature of experiment [12]: qHTS of pediatric cancer cell lines to identify multiple opportunities for drug repurposing: Primary screen for Rh41 cells (AID 1347108). Note: nearly all actives have a fitted effect of over 70% in size. Note: potency is the fitted concentration of half-maximal effect. The method in brief: as §2
Experiment [13] is described as follows: qHTS of pediatric cancer cell lines to identify multiple opportunities for drug repurposing: Primary screen for LAN-5 cells (AID 1347100). Note: potency is the fitted concentration of half-maximal effect. The method in brief: as §1
Experiment [14] in a line: qHTS of pediatric cancer cell lines to identify multiple opportunities for drug repurposing: Primary screen for MG 63 (6-TG R) cells (AID 1347105). Note: nearly all actives have a fitted effect of over 50% in size. The method in brief: as §2
Experiment [15] can be described thus: qHTS of pediatric cancer cell lines to identify multiple opportunities for drug repurposing: Confirmatory screen for SK-N-MC cells (AID 1347111).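 Note: potency is the fitted concentration of half-maximal effect; cells exposed to compound for 48 h before the readout; nearly all actives have a fitted effect of over 70% in size.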 The procedure, abridged:
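Metabolically active cells were quantified by ATP-dependent luminescence (CellTiter-Glo, 15 min at room temperature) following 48 h treatment. Cells had been plated at 500-1,000 per well and settled for 5 h beforehand.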

A short description of experiment [16]: qHTS of pediatric cancer cell lines to identify multiple opportunities for drug repurposing: Primary screen for BT-12 cells (AID 1347101). Note: nearly all actives have a fitted effect of over 25% in size. The method in brief:
as §3

SMILES strings stand for the structures. Records with an inconclusive call do not appear. The source made the active and inactive calls. Calls come from the whole dose curve; as a rule, active = well fitted curve in the direction sought with a large enough effect; inconclusive = small, poorly fitted or top-dose-only effect, or another doubt; inactive = no such curve, though single readings can be large; an effect the other way counts as inactive or inconclusive.

`O=C(Nc1cccc(Br)c1)c1cccc(S(=O)(=O)N2CCCCCC2)c1`: the Potency result in [1], in experiment [4], in [5] and in experiment [6] was “inactive” each time. Besides, the Potency in [2] is 16.6 µM (active); in experiment [3], 19.3 µM (active).
Turning to `CO[C@@H](C(=O)N1Cc2[nH]nc(NC(=O)c3ccc(N4CCN(C)CC4)cc3)c2C1)c1ccccc1`, the Potency in experiment [1] was 18.7 µM (active); in experiment [2], 0.833 µM (active); in experiment [7], 0.118 µM (active); in [8], 0.935 µM (active); in [9] it was 5.26 µM (active); in experiment [10] it was 9.35 µM (active). Besides, in experiment [11], the Potency entry was “inactive”.
Regarding `O=C(Nc1cc(Cl)cc2c1[nH]c1cnccc12)c1cccnc1`, the Potency result in [1], in experiment [2], in experiment [8] and in experiment [12] was “inactive” each time.
Consider `O=C1NC(=O)C(=Cc2ccc(-c3ccc(F)cc3)o2)S1`, for which the Potency result in [1], in experiment [8], in experiment [10] and in experiment [12] was “inactive” throughout. Also, in experiment [7], the Potency is 18.7 µM (active).
With `N#Cc1ccc(NC(=O)Nc2ccccc2Br)c2n[nH]nc12`, the Potency entry in experiment [2], in experiment [8], in experiment [9], in experiment [14], in experiment [10] and in experiment [11] was “inactive” throughout. Further, the Potency result in [12] is “inactive”. Also, the Potency in experiment [13] was 26.4 µM (active); in [3] it was 21.7 µM (active).
Consider `CCOc1ccc(Nc2nc(-c3c(C)nc4ccccn34)cs2)cc1`, for which the Potency entry in experiment [1], in experiment [2], in experiment [7], in [8], in experiment [9] and in experiment [14] was “inactive” each time. The Potency entry in experiment [10], in experiment [11] and in [12] was “inactive” each time. Moreover, the Potency was 0.001 µM (active) in experiment [13]; 0.0039 µM (active) in experiment [3]; 0.131 µM (active) in experiment [5]; 0.0928 µM (active) in [15]; 1.47 µM (active) in experiment [6].
Consider `CCS(=O)(=O)N1CC(CC#N)(n2cc(-c3ncnc4[nH]ccc34)cn2)C1`, for which the Potency entry in [1], in experiment [2], in [16] and in experiment [10] was “inactive” throughout. Moreover, the Potency was 11.8 µM (active) in experiment [7], 20.9 µM (active) in [13] and 18.7 µM (active) in experiment [12].
As for `O=c1cc(CN2CCOCC2)occ1OCCCCCSc1ccnc2cc(C(F)(F)F)ccc12`, the values for the Potency in [2] and in experiment [3] were 4.18 µM (active) and 15.3 µM (active), respectively. The Potency result in experiment [14] and in experiment [11] was “inactive” throughout.
For `CC[C@H]1OC(=O)[C@H](C)[C@@H](O[C@H]2C[C@@](C)(OC)[C@@H](O)[C@H](C)O2)[C@H](C)[C@@H](O[C@@H]2O[C@H](C)C[C@H](N(C)C)[C@@H]2O)[C@](C)(O)C[C@@H](C)CN(C)[C@H](C)[C@@H](O)[C@]1(C)O`, the Potency result in experiment [1], in experiment [16], in experiment [8], in experiment [3], in experiment [14] and in experiment [10] was “inactive” each time. The Potency result in [11] was “inactive”.
For `Cc1ccc(Nc2cc(-c3cccc(N4C(=O)c5ccccc5C4=O)c3)ncn2)cc1NS(C)(=O)=O`, the Potency entry in experiment [1], in experiment [8] and in [10] was “inactive” each time. Also, the Potency in experiment [2] was 33.2 µM (active); in [13] it was 23.5 µM (active).
